# Inconclusive results are not listed. Active and inactive are the calls of the source. The calls were made as follows: active = hit-call score of the fitted dose curve at least 0.9, where 1 is the maximum; inconclusive = response in the unintended direction; inactive = score below 0.9.
# Target: Oxysterols receptor LXR-beta (Homo sapiens) (UniProt P55055)
# Test: ATG_LXRb_TRANS: Attagene TRANS-FACTORIAL HepG2 Assay for human Liver X Receptor beta (LXRb) (AID 2282981)
# Conditions: HepG2 Attagene TRANS GAL4-LXRb reporter, mRNA
# Procedure: ATG_TRANS is a cell-based, multiplexed-readout assay that uses HepG2, a human liver cell line, with measurements taken at 24 hours after chemical dosing in a 24-well plate.ATG_LXRb_TRANS is one of 30 assay component(s) measured or calculated from the ATG_TRANS assay. It is designed to make measurements of mRNA induction, a form of inducible reporter, as detected with fluorescence intensity signals by Reverse transcription polymerase chain reaction (RT-PCR) and Capillary electrophoresis technology.Data from the assay component ATG_LXRb_TRANS was analyzed into 1 assay endpoint. This assay endpoint, ATG_LXRb_TRANS, was analyzed in the positive analysis fitting direction relative to DMSO as the negative control and baseline of activity. Using a type of inducible reporter, measures of mRNA for gain-of-signal activity can be used to understand the reporter gene at the transcription factor-level as they relate to the gene NR1H2. Furthermore, this assay endpoint can be referred to as a primary readout, because this assay has produced multiple assay endpoints where this one serves a reporter gene function. To generalize the intended target to other relatable targets, this assay endpoint is annotated to the nuclear receptor intended target family, where the subfamily is non-steroidal.
# Human liver HepG2 cells are transiently transfected with multiple reporter transcription units (MRTUs) in 6-well plates using FuGene 6 reagent (Roche; 3 ml FuGene/1 mg DNA). The MRTU constructs are regulated by a cis-regulating element (promoter). […] A major difference between the CIS and TRANS system is that in CIS activities of endogenous TFs are measured, whereas the TRANS assay evaluates changes in activities of exogenous, chimeric NR-Gal4 proteins. […] At the end of 24 hour incubation, total RNA was isolated using TriZol reagent (Invitrogen). The isolated RNA is then reverse-transcribed using oligo(dT) primer and Mo-MLV reverse transcriptase (Invitrogen) with DNAse I (Ambion) treatment for 30 min. The one-tenth of the produced cDNA was amplified by PCR using Taq DNA polymerase (Invitrogen) and two reporter sequence-specific primers. The PCR products were fluorescently labeled by primer extension with 6-arboxyfluorescein (6-FAM) 5'-labeled reporter sequence-specific primer (2 min at 95 C, 20 s at 68 C and 10 min at 72 C) and these products were digested with 5U of HpaI (New England Biolabs) for 2h at 37 C. The fragments were purified using Qiaquick PCR columns (Qiagen), analyzed on an ABI 3130xL genetic analyzer (Applied Biosystems) with peak positions identified by using a set of X-rhodamine (ROX)-labeled MapMarker1000 molecular weight standards (BioVentures). The raw capillary electrophoresis data was processed using Attagraph software (Attagene).
# Chain of Oxysterols receptor LXR-beta (Homo sapiens) (P55055 whole entry, looked up): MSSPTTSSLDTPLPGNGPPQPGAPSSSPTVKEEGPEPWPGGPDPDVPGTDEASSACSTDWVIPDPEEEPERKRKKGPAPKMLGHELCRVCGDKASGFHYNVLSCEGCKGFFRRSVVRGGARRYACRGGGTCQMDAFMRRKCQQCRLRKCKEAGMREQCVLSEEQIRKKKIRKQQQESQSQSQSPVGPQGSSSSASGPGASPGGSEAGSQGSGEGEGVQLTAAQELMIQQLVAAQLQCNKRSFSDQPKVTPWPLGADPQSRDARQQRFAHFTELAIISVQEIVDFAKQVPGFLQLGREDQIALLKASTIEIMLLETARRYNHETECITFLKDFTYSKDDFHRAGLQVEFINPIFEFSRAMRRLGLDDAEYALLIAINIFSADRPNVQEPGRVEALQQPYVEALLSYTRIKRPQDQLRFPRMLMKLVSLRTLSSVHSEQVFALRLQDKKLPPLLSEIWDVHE
row,SMILES,outcome
1,OCCC(F)(F)C(F)(F)C(F)(F)C(F)(F)F,inactive
2,CC(C)C(=O)Nc1ccc([N+](=O)[O-])c(C(F)(F)F)c1,inactive
3,NC(=O)N1c2ccccc2C=Cc2ccccc21,inactive
4,CC(C)CCCCCCOC(=O)C1CCCCC1C(=O)OCCCCCCC(C)C (stereo not given),inactive
5,C=CN1CCCC1=O,inactive
7,O=C(O)c1cccc(C(=O)O)c1,inactive
8,CCn1nc(C)c2c1C(=O)NCC(c1ccc(O)cc1)=N2,inactive
9,NNC(=O)c1ccncc1,inactive
10,OCc1ccccc1,inactive
11,C[C@@H](Oc1ccc(CNC(=O)c2cccnc2Oc2ccc3c(c2)OCO3)c(F)c1)C(=O)O,inactive
12,CCCCCCCCCCCCCCO,inactive
13,CCCCCCCC/C=C\CCCCCCCC(=O)OC[C@@H](O)[C@H]1OC[C@H](O)[C@H]1O,inactive
14,OC(Cn1cncn1)(Cn1cncn1)c1ccc(F)cc1F,inactive
15,O=c1[nH]cnc2c1ncn2[C@H]1CC[C@@H](CO)O1,inactive
16,OCC(CO)(CO)CO,inactive
17,S=P(N1CC1)(N1CC1)N1CC1,inactive
18,CCCCOC(=O)c1ccccc1,inactive
19,O=C(Cl)C(F)(F)C(F)(F)C(F)(F)C(=O)Cl,inactive
20,c1ccc2c(c1)-c1cccc3c1c-2cc1ccccc13,inactive

row,SMILES,outcome
1,O=C(NO)C1(NS(=O)(=O)c2ccc(Oc3ccc(F)cc3)cc2)CCOCC1,inactive
2,CCCCCCCCCCCCCCCCOS(=O)(=O)O,inactive
3,CC(C)c1nnc2ccc(-c3ocnc3-c3cc(F)ccc3F)cn12,inactive
4,COc1cc2c(c(OC)c1OC)-c1ccc(OC)c(=O)cc1[C@@H](NC(C)=O)CC2,inactive
5,O=S(=O)(O)CCC(F)(F)C(F)(F)C(F)(F)C(F)(F)C(F)(F)C(F)(F)F,inactive
6,OC(CCl)CCl,inactive
7,CCCOc1ccc(S(=O)(=O)N2CCN(CC)CC2)cc1-c1nc2c(CC)n(Cc3ccccn3)nc2c(=O)[nH]1,inactive
8,Cc1nccn1-c1ccc(Sc2cccc(C3(C(N)=O)CCOCC3)c2)cc1,inactive
9,C[Si](C)(C)C(F)(F)C(F)(F)C(F)(F)F,inactive
11,NC(N)=O,inactive
13,Cc1ccc(S(=O)(=O)NC(=O)NN2CCCCCC2)cc1,inactive
14,FC(F)(F)C(F)(F)C(F)(F)C(F)(F)C(F)(F)C(F)(F)I,inactive
15,CCCCCCCCN(C)C,inactive
16,OCc1c[nH]c2ccccc12,inactive
17,FC(F)(F)COC(OCC(F)(F)F)OCC(F)(F)F,inactive
18,Cc1ncc([C@@H](CCCCCCc2ccc3c(n2)NCCC3)CC(=O)O)cn1,inactive
19,Nc1ccn([C@@H]2O[C@H](CO)[C@@H](O)[C@@H]2O)c(=O)n1,inactive
20,NC(=O)N(O)[C@@H]1COc2cc(OCc3ccccc3)ccc21,inactive
